The record followed here is PubChem BioAssay AID1259422 (The Scripps Research Institute Molecular Screening Center, 2018).

About 9,300 (1.5%) of roughly 640,000 compounds were called active. Many of the other results were omitted from the sample, so actives are more common in it than they were. A number with no mark means an inactive call. Rule as the data show it: active = inhibition above about 32%; inactive = the rest.

This experiment can be described thus: TEAD-YAP interaction inhibition, primary screen, TEAD-YAP interaction inhibitor project, luminescence, HEK-TIYL cells (AID 1259422).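 Also: 0% = median of test compound wells and 100% = reference inhibitor wells.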 Conditions: TEAD-Gal4/YAP UAS-luciferase luminescence, at 9.12 µM, hits give high values.
Take `Fc1cccc(Cn2nnc(-c3ccc4c(c3)OCO4)n2)c1`: the inhibition is -36.6%. Next, `CCOc1cc(C2C=C(c3cccc([N+](=O)[O-])c3)Nc3ncnn32)ccc1OC(F)F` (centres undefined): -5.43%. For `COc1ccc(CCNc2ncnc3nc(Nc4ccc(N5CCOCC5)cc4)[nH]c23)cc1` the value was 20.2%.

Take `Clc1ccc(CN2CCC[C@H]2c2nc3ccc(-c4ccncc4)cc3[nH]2)cc1`: the inhibition was -0.35%. For `Oc1c(CN2CCN(c3cccc(Cl)c3)CC2)cc(Br)c2cccnc12` the value was 5.69%; for `CCOC(=O)C1=C(C)NC2=C(C(=O)c3ccccc32)C1c1cc(Br)c(OC)c(OC)c1` (centres undefined), 57.2% (active).

With `COc1ccc(CC(=O)Nc2ccc(-c3cn4c(C)csc4n3)cc2)cc1`, the inhibition was -12.5%. As for `CCn1c(SCC(=O)Nc2nc3ccc(OC)cc3s2)nc2cccnc21`, the inhibition is 3.19%.

For the compound `O=C(NCc1ccccc1)C1CC12CCN(Cc1ccsc1)CC2` (centres undefined), the inhibition was 50.1% (active). Next, `Fc1ccc(C2=Nc3ccc(F)cc3C(C3CC3)=NN2)cc1`: -2.31%. Consider `COc1ccc2c(c1)CC(C(=O)Nc1ccc(-c3cn[nH]c3)cc1OCc1ccccc1)CO2` (centres undefined), for which the inhibition is -15.1%. Turning to `COc1ccccc1NC(CNS(=O)(=O)c1ccc(Cl)cc1)c1ccccc1` (centres undefined), the inhibition was -1.96%. As for `O=[N+]([O-])c1ccc(-c2csc(=NCc3cccnc3)n2-c2ccccc2)cc1`, the inhibition is -0.76%. Take `N#CCCNc1ncc(-c2ccc(Cl)cc2)cn1`: the inhibition was -8.87%. Turning to `O=C(CCCN1CCc2ccccc2C(O)(c2ccccc2)C1)c1ccc(F)cc1` (centres undefined), the inhibition was -4.26%. For `Cc1ccc(-c2c(Nc3cccc(F)c3)c(=O)c2=O)cc1C` the value was 53.5% (active); for `O=C(O)C1CN(C(c2ccccc2)c2ccccc2)C1`, 3.68%; for `COc1cccc(/C=N/Nc2nc(=O)[nH]nc2C)c1OC`, -7.82%. Next, `CC1CCCC(NC(=O)CCCn2nnc3ccccc3c2=O)C1C` (centres undefined): -2.4%. For `COc1cc(C2CC(=O)Nc3cc4c(cc32)OCO4)ccc1O` (centres undefined) the value was -0.17%; for `CCCN1CCc2nc(NC(=O)COc3ccc(Cl)cc3Cl)sc2C1`, 45% (active); for `COc1cc(Nc2nc(NCc3cccnc3)c3ncn(-c4ccsc4)c3n2)cc(OC)c1OC`, 30.7%. Consider `Cc1cccc(NC(c2ccc3c(c2)OCO3)c2ccc3ccc(C)nc3c2O)n1` (centres undefined), for which the inhibition was 15.8%. For `CC(Nc1nc2c(c(=O)[nH]c(=O)n2C)n1Cc1ccccc1)c1ccccc1` (centres undefined) the value was 0.86%.

In the case of `COc1ccc(C(=O)Nc2nc(C)c(C)s2)c(OC)c1`, the inhibition is 94.8% (active). Next, `CC(C(=O)N(C)c1ccccc1)N1C(=O)NC(c2ccccc2)(c2ccccc2)C1=O` (centres undefined): 6.96%; `Cc1cccc(N2C(N)=C(C#N)C(c3ccc(F)cc3)C3=C2CC(C)(C)CC3=O)c1` (centres undefined): -0.79%; `O=C(/C=C/c1ccc(F)cc1)Nc1ccccc1F`: 79.4% (active). Next, `CC1(C)Cc2c(c(N3CCOCC3)nc3sc4c(N5CCCCC5)nnnc4c23)CO1`: -1.34%; `OC1CCN(c2ccnc3c(-c4cccc(C(F)(F)F)c4)cnn23)CC1`: 10%; `COc1ccc(-c2ccc(C(=O)NC3CC3)s2)cn1`: 40.7% (active). For `CCCS(=O)(=O)N1CCCc2ccc(NC(=O)CC(C)C)cc21` the value was 3.52%; for `CCN(CC)c1ccc2cc(-c3nnc(Nc4cc(Cl)ccc4OC)s3)c(=O)oc2c1`, 5.73%.

In the case of `Cc1ccc(CNC(=O)C(=O)N/N=C/c2ccccc2I)cc1`, the inhibition is -10.4%.

For `CC(C)(C)c1cc(C(=O)N/N=C/c2c(O)ccc3ccccc23)n[nH]1`, the inhibition was -0.43%. Next, `COc1cc(OC)cc(C(=O)N/N=C(\C)CC(=O)Nc2ccccc2-c2ccccc2)c1`: 51.5% (active); `CN(C)CCNc1nc2c(c(=O)n(C)c(=O)n2C)n1Cc1ccc(F)cc1`: 10.5%. Next, `c1ccc(-c2nc(-c3ccncc3)[nH]c2-c2ccccc2)cc1`: 6.95%; `c1ccc(CNc2nc(N3CCN(c4ccccn4)CC3)nc3c2ncn3-c2ccsc2)cc1`: -1.71%. Next, `COc1ccc(NC(=O)CN(c2cc(C(F)(F)F)ccc2Cl)S(=O)(=O)c2ccccc2)cc1`: 56.2% (active). Turning to `Cc1nc(-c2ccc(NC(=O)c3cccs3)cc2)cs1`, the inhibition was 48.2% (active). `Nc1c(C(=O)O)cnn1-c1ccccc1`: the inhibition is 35.4% (active). For `Cc1ccc(NC(=O)CN2CCN(c3ccc(Cl)cc3)CC2)cc1Br` the value was -5.18%. Next, `Cc1c(/C=N/NC(N)=S)c2ccccc2n1C`: -7.34%.

On to `CCOc1ccccc1C1C(C#N)=C(N)Oc2ccc3ccccc3c21` (centres undefined), for which the inhibition is -6.22%.

Consider `COc1ccc2ncc(S(=O)(=O)c3ccc(C)cc3)c(N3CCOCC3)c2c1`, for which the inhibition is -1.64%. For `O=C(Oc1cc(-c2ccc(Cl)cc2)c2oc(=O)sc2c1)c1ccccc1`, the inhibition was -3.66%.

With `COc1ccc(-c2nc(C)cc(NCc3ccccc3)n2)cc1`, the inhibition is -42.8%. Next, `O=C(c1n[nH]c(=O)c2ccccc12)N1CCN(Cc2ccccc2)CC1`: -7.02%; `COc1ccc(OC)c(N/C=C(/C#N)c2nc(-c3ccc(OC)c(OC)c3)cs2)c1`: 0.19%. Next, `O=C(Nc1ccc2c3c(cccc13)CC2)c1cc([N+](=O)[O-])cc([N+](=O)[O-])c1`: -9.02%; `COc1cc(Nc2nc(-c3ccc(C(=O)NC4CC4)cc3)nc3c2ncn3-c2ccsc2)cc(OC)c1OC`: 22.8%; `CC(C)N1CCC(N2CCN(Cc3nc(-c4ccccc4)cs3)CC2CCO)CC1` (centres undefined): -5.11%. Next, `O=C(c1cc(Cl)ccc1[N+](=O)[O-])N1CCCc2ccccc21`: 10.8%.

With `COc1ccc(-c2nc(N)c3[nH]cnc3n2)cc1`, the inhibition is -34%.

`Fc1ccccc1-c1nc(NCC2CCCO2)c2ccccc2n1` (centres undefined): the inhibition is 25.9%. Next, `O=C(NCCOc1ccccc1)c1cnc(NCCCN2CCCC2=O)s1`: -45.5%; `COc1cc(Nc2nccn3c(-c4cccc(NC(C)=O)c4)cnc23)cc(OC)c1OC`: 51.5% (active). In the case of `c1coc(CNc2ncnc3ccccc23)c1`, the inhibition was 36.3% (active). For `CCN(C(=O)COc1ccc(Cl)cc1)c1nnc(-c2cccnc2)s1` the value was -11.5%; for `Cc1cccc(C(=O)Nc2ccc(C(=O)N/N=C/c3ccc(O)cc3)cc2)c1`, -12.2%; for `c1ccc(Nc2nc(Nc3ccc(N4CCOCC4)cc3)nc3nc[nH]c23)cc1`, 24.1%. For `Nc1ccc2c(c1)C(=O)C(=O)c1cc(N)ccc1-2` the value was 99% (active). Next, `CCOc1ccc(C(=O)O/N=C(\N)c2ccc(OC)cc2)cc1OCC`: -6.66%. For the compound `CC(=O)N1c2ccccc2N=C(c2ccc(C)cc2)CC1c1ccc([N+](=O)[O-])cc1` (centres undefined), the inhibition is 2.03%. Regarding `COCCCNC(=O)Cn1cc(/C=C(\C#N)C(=O)NCc2ccco2)c2ccccc21`, the inhibition was 3.94%. On to `COc1ccc(CNCc2c(C(=O)O)[nH]c3ccccc23)cc1`, for which the inhibition is -5.51%.

For the compound `NC(=S)N/N=C/c1c(Sc2ccccn2)nc2ccccn2c1=O`, the inhibition is -6.3%. `COc1ccccc1OCC(=O)Nc1ncc(Cc2cccc(C)c2)s1`: the inhibition is 3.43%. For the compound `CCc1cc2c(=O)c(-c3ccc4c(c3)OCCCO4)coc2cc1OC`, the inhibition was -34.2%. For `COc1ccc(CC(=O)Nc2nnc(SCC(=O)Nc3nnc(C)s3)s2)cc1` the value was 12.5%; for `NC(=O)c1cc(NC(=O)C(F)(F)F)cc(C(N)=O)c1`, -9.16%. Next, `COCCNc1c(C(C)Cc2ccc3c(c2)OCO3)nc2cnccn12` (centres undefined): -1.93%; `CCCC(=O)Nc1nc2ccc(S(=O)(=O)N(C)C)cc2s1`: -15.2%; `COc1ccccc1NC(=O)C1=C(C)Nc2nc3ccccc3n2C1c1cccs1` (centres undefined): 46.5% (active). In the case of `CCCC(=O)Nc1ccccc1NC(=O)Cc1ccccc1`, the inhibition is -1.49%. Next, `COc1ccccc1N=c1scc(-c2ccccc2)n1CCO`: 1.29%; `COc1ccc(-c2c(C)nn3c(NCCO)c4c(nc23)CCCC4)cc1`: 0.55%.

`NC(=O)c1ccc(-c2nccc(NC3CCN(Cc4ccccc4)CC3)n2)cc1`: the inhibition was -1.25%.
